This passage reports remaining activity results from PubChem BioAssay AID602144 (Vanderbilt Specialized Chemistry Center, 2011).

A number with no mark means an inactive call. Active and inactive are the calls of the source. Rule as the data show it: active = remaining activity below about 50%; inactive = the rest.

The target in the experiment is Phospholipase D1 (Homo sapiens) (UniProt Q13393). Nature of the experiment: PLD1 inhibitors in cells, Calu-1 cells, single concentration (AID 602144).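 Also: tested at 200 nM.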 As to conditions: cellular PLD1 activity, stronger effect = lower value.
Chain of Phospholipase D1 (Homo sapiens) (Q13393 whole entry, looked up): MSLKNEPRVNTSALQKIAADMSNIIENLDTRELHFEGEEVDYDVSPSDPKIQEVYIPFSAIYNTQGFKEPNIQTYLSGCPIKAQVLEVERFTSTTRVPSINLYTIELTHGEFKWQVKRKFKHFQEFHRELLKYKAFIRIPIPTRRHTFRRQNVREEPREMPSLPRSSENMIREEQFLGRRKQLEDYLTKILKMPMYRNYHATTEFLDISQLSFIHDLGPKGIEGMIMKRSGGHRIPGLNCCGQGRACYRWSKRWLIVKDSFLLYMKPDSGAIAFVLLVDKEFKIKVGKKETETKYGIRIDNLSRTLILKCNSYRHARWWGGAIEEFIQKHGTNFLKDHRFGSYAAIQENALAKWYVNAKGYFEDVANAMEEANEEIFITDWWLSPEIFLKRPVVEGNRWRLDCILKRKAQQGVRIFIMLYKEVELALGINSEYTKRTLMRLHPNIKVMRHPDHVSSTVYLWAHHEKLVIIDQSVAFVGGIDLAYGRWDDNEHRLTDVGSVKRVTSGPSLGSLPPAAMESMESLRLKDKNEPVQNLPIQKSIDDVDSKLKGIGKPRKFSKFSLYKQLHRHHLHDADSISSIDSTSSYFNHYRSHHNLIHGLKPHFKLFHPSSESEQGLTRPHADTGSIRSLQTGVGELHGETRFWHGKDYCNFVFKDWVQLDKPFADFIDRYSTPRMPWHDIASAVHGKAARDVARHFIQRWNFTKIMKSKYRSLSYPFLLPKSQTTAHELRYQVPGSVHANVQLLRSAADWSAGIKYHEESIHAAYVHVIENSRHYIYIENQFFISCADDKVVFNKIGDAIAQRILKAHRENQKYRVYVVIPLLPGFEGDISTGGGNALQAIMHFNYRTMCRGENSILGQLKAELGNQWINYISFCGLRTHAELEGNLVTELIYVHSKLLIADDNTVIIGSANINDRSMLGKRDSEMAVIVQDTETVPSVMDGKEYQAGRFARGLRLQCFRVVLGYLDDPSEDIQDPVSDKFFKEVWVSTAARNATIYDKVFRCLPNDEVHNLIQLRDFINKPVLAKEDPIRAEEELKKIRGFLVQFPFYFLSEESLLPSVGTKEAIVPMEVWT
Chain of Phospholipase D1 (Homo sapiens) (Q13393 whole entry, looked up): as above
As for `CC(C)[C@@H](CN1CCC2(CC1)C(=O)NCN2c1ccccc1)NC(=O)c1cc2ccccc2[nH]1`, the remaining activity is 1.51% (active). Under `O=C(NCCCCCCN1CCC2(CC1)C(=O)NCN2c1ccccc1)c1cnc2ccccc2c1` stands 122%; under `O=C(c1cnc2ccccc2c1)N1CCCC1CN1CCC(n2c(=O)[nH]c3ccccc32)CC1` (stereo not given), 122%; under `O=C1c2ccccc2C(=O)N1CCN1CCC2(CC1)C(=O)NCN2c1ccccc1`, 102%. To `O=C(NCCN1CCC2(CC1)C(=O)NCN2c1ccccc1)c1ccc2c(c1)OCO2` belongs 92.4%; to `O=C(NCCN1CCC2(CC1)C(=O)NCN2c1cccc(Br)c1)c1ccc2ccccc2c1`, 76.6%; to `O=C(NCCN1CCC2(CC1)C(=O)NCN2c1ccc(Cl)cc1)c1cnc2ccccc2c1`, 94.2%.

Turning to `O=C(NCCN1CCC2(CC1)C(=O)NCN2c1cccc(F)c1)C1CCCCC1`, the remaining activity is 102%.

As for `O=C(CCN1CCC2(CC1)C(=O)NCN2c1ccccc1)Nc1ccc(Cl)cc1`, the remaining activity was 122%. With `O=C(NCCN1CCC2(CC1)C(=O)NCN2c1ccccc1)c1cnc2ccccc2n1`, the remaining activity is 96.5%. Under `CC(C)[C@@H](CN1CCC2(CC1)C(=O)NCN2c1ccccc1)NC(=O)c1ccc(F)cc1` stands 41.3% (active); under `O=C(NCCN1CCC2(CC1)C(=O)NCN2c1ccc(Br)cc1)c1cc2cc(F)ccc2[nH]1`, 55.7%; under `O=C(NCCN1CCC2(CC1)C(=O)NCN2c1ccccc1)C(c1ccccc1)c1ccccc1`, 99.2%. Under `O=C(NCCN1CCC2(CC1)C(=O)NCN2c1cccc(F)c1)c1cc2cc(F)ccc2[nH]1` stands 44% (active); under `Cc1ccccc1C(=O)N(CCN1CCC2(CC1)C(=O)NCN2c1cccc(F)c1)C(=O)c1ccccc1C`, 105%. Under `O=C(NCCN1CCC2(CC1)C(=O)NCN2c1ccccc1)c1ccnnc1` stands 104%; under `O=C(NCCN1CCC2(CC1)C(=O)NCN2c1ccccc1)c1ccc2cc(F)ccc2c1`, 73.9%; under `O=C(NCCN1CCC2(CC1)C(=O)NCN2c1ccc(F)c(F)c1)c1ccc(F)cc1`, 101%. With `O=C(NCCN1CCC2(CC1)C(=O)NCN2c1ccc(Br)cc1)c1cnc2ccccc2c1`, the remaining activity was 94.1%. With `O=C(C1C[C@H]1c1ccccc1)N1CC(N2CCC(n3c(=O)[nH]c4ccccc43)CC2)C1` (stereo not given in full), the remaining activity is 125%. For the compound `O=C(NCCN1CCC2(CC1)C(=O)NCN2c1cccc(F)c1)c1ccc(-c2ccccc2)cc1`, the remaining activity is 93%. Under `O=C(NCCN1CCC2(CC1)C(=O)NCN2c1ccccc1)c1cscn1` stands 92.4%; under `CCCCOc1ccc(C(=O)NCCN2CCC3(CC2)C(=O)NCN3c2cccc(F)c2)cc1`, 110%. To `C[C@@H](CN1CCC2(CC1)C(=O)NCN2c1ccc(F)c(F)c1)NC(=O)c1ccc(Cl)cc1` belongs 6.51% (active); to `O=C(c1c(F)cccc1F)N(CCN1CCC2(CC1)C(=O)NCN2c1cccc(F)c1)C(=O)c1c(F)cccc1F`, 97.9%. In the case of `COc1cccc(C(=O)NCCN2CCC3(CC2)C(=O)NCN3c2ccccc2)n1`, the remaining activity is 137%. Under `O=C(c1cccc(F)c1)N(CCN1CCC2(CC1)C(=O)NCN2c1cccc(F)c1)C(=O)c1cccc(F)c1` stands 93.5%; under `CN1CN(c2ccccc2)C2(CCN(CCNC(=O)c3ccc4ccccc4c3)CC2)C1=O`, 97.9%. To `O=C(NCCN1CCC2(CC1)C(=O)NCN2c1cccc(Cl)c1)c1ccc(F)cc1` belongs 79.6%; to `C[C@@H](CN1CCC2(CC1)C(=O)NCN2c1ccc(F)c(F)c1)NC(=O)c1ccc2ccccc2c1`, 25.7% (active).

`O=C(NCCN1CCC2(CC1)C(=O)NCN2c1ccc(F)cc1)c1ccc(F)cc1`: the remaining activity is 78.2%.

As for `O=C(NCCN1CCC2(CC1)C(=O)NCN2c1ccc(F)cc1)c1cc2cc(F)ccc2[nH]1`, the remaining activity is 48.1% (active). To `O=C(NCCCN1CCC2(CC1)C(=O)NCN2c1ccccc1)c1ccc2ccccc2c1` belongs 81%; to `O=C(NCCN1CCC2(CC1)C(=O)NCN2c1cccc(Cl)c1)c1cnc2ccccc2c1`, 55.4%; to `O=C(NCCN1CCC2(CC1)C(=O)NCN2c1ccc(F)cc1)c1ccc2cc(F)ccc2c1`, 94.6%.

Broadly, the remaining activity is the signal under treatment as a percentage of the control signal.
